PubChem BioAssay (Tox21)
Values joined by “and” are separate entries in the source; they are usually repeats but may differ in a detail not shown here. Equal values may be shown once. Results filed as inconclusive are left out. Active and inactive are the calls of the source. Unless noted, calls follow the shape of the dose curve; as a rule, active = well fitted curve in the direction sought with a large enough effect in the repeat runs; inconclusive = weak or mixed curves; inactive = no such curve, though single readings can be large; an effect the other way counts as inactive or inconclusive.

How the values were obtained:
[1] = qHTS assay for identifying genotoxic compounds that show differential cytotoxicity against isogenic chicken DT40 cell lines with known DNA damage response pathways - wild type cell line (AID 743012); also: nearly all actives have a fitted effect of over 60% in size; also: potency is read from the fitted curve at half-maximal effect
Procedure, shortened: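 Luminescent ATP viability signal (CellTiter-Glo, 30 min RT) recorded after wild type DT40 cells were incubated with compounds for 40 h at 37 C/5% CO2.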

[2] = qHTS assay for identifying genotoxic compounds that show differential cytotoxicity against isogenic chicken DT40 cell lines with known DNA damage response pathways - Rev3 mutant cell line (AID 743014); also: nearly all actives have a fitted effect of over 55% in size; also: potency is read from the fitted curve at half-maximal effect
[3] = qHTS assay for identifying genotoxic compounds that show differential cytotoxicity against isogenic chicken DT40 cell lines with known DNA damage response pathways - Rad54/Ku70 mutant cell line (AID 743015); also: nearly all actives have a fitted effect of over 60% in size; also: potency is read from the fitted curve at half-maximal effect
[4] = qHTS assay to identify small molecule antagonists of the androgen receptor (AR) signaling pathway - cell viability counter screen (AID 743033; also: nearly all actives have a fitted effect of over 45% in size; also: potency is read from the fitted curve at half-maximal effect)
[5] = qHTS assay to identify small molecule antagonists of the androgen receptor (AR) signaling pathway using the MDA cell line - cell viability counter screen (AID 743041; also: nearly all actives have a fitted effect of over 45% in size; also: potency is read from the fitted curve at half-maximal effect)
Procedure, shortened: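 qHTS viability read-out; MDA-kb2 AR-luc; R1881-stimulated; 16 h exposure at 37C, 0% CO2; CellTiter-Fluor, 30 min; fluorescence intensity.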

[6] = biological target: Androgen receptor (Homo sapiens) (UniProt P10275); assay: qHTS assay to identify small molecule agonists of the androgen receptor (AR) signaling pathway using the MDA cell line (AID 743040; also: nearly all actives have a fitted effect of over 20% in size; also: potency is read from the fitted curve at half-maximal effect)
Procedure, shortened: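 Agonist activity is measured as luciferase luminescence in human MDA-kb2 cells whose MMTV reporter responds to both AR and GR. Compounds in DMSO incubate 16 h at 37C, 0% CO2, and ONE-Glo is read after 30 min.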

[7] = biological target: Androgen receptor (Homo sapiens) (UniProt P10275); assay: qHTS assay to identify small molecule agonists of the androgen receptor (AR) signaling pathway (AID 743036; active = well fitted activation curve with a large enough effect in the signal ratio in the repeat runs, with a control signal flat, not every such curve was filed as active; the % refers to the signal ratio)
Procedure, shortened: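 Quantitative HTS of the Tox21 10K library in HEK293 cells bearing a stably integrated UAS-controlled beta-lactamase reporter. Compound exposure lasted 16 h at 37C. Reporter activity was detected by FRET substrate fluorescence after 2 h at room temperature.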

[8] = biological target: Androgen receptor (Homo sapiens) (UniProt P10275); assay: qHTS assay to identify small molecule antagonists of the androgen receptor (AR) signaling pathway (AID 743035; active = well fitted inhibition curve with a large enough effect in the signal ratio in the repeat runs, not every such curve was filed as active; the % refers to the signal ratio; also: potency is read from the fitted curve at half-maximal effect)
Procedure, shortened: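 Quantitative HTS of the Tox21 10K library used HEK293 AR-UAS-bla cells stimulated with R1881 alongside compound for 16 h at 37C, followed by beta-lactamase FRET detection (LiveBLAzer B/G, 2 h, RT).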

[9] = biological target: Androgen receptor (Homo sapiens) (UniProt P10275); assay: qHTS assay to identify small molecule antagonists of the androgen receptor (AR) signaling pathway using the MDA cell line (AID 743042; also: nearly all actives have a fitted effect of over 55% in size; also: potency is read from the fitted curve at half-maximal effect)
Procedure, shortened: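 MDA-kb2 cells (human breast carcinoma, stably carrying an MMTV-luciferase reporter responsive to AR and GR) were plated at 3,000 cells/well and preincubated 5 hr at 37C, then given compound plus R1881 agonist for 16 h. ONE-Glo luminescence was read.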

Measured: Potency

Sequence of Androgen receptor (Homo sapiens) (P10275 whole entry, looked up): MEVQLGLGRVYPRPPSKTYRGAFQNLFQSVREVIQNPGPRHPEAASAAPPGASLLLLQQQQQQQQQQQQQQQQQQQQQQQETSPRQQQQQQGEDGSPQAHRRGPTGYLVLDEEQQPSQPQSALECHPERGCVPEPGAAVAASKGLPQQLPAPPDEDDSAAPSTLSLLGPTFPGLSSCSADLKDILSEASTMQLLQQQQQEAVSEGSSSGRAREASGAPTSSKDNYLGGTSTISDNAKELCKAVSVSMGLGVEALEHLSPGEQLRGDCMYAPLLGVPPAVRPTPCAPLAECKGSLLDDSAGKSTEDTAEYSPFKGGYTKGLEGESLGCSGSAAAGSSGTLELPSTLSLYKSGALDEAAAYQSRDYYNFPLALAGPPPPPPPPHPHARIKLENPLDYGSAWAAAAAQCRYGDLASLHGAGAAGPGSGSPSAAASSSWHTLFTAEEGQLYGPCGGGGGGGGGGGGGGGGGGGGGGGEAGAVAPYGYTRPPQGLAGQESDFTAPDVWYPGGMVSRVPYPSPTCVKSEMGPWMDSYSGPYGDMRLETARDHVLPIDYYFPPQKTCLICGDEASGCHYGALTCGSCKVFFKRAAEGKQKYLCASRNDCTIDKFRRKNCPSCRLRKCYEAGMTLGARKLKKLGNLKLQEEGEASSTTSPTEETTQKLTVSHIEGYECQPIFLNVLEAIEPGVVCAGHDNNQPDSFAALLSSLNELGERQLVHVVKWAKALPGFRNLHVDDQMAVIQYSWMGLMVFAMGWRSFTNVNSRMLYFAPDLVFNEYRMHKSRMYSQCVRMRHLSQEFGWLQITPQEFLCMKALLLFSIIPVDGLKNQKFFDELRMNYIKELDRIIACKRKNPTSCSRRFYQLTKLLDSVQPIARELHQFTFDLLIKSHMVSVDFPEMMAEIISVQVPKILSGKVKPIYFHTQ

Clc1ccccc1CN1CCc2sccc2C1
active: [1] 23.7 µM | [2] 21.1 µM | [3] 26.6 µM
inactive: [4] | [5]

N#CSCSc1nc2ccccc2s1
inactive: [6]
active: [1] 0.864 µM | [2] 0.969 µM | [3] 0.969 µM | [4] 13.8 µM

CCCCCCCCCCOCC(O)CN (stereo not given)
inactive: [4] | [7] | [6]
active: [1] 4.73 µM | [2] 6.68 µM | [3] 7.5 µM

COc1ccccc1OCCNCC(O)COc1cccc2[nH]c3ccccc3c12 (stereo not given)
inactive: [8] | [7] | [6]
active: [1] 26.6 µM | [2] 29.8 µM | [3] 29.8 µM

CCOC(=O)N1CCC(=C2c3ccc(Cl)cc3CCc3cccnc32)CC1
active: [1] 8.41 µM and 8.63 µM | [2] 7.5 µM and 9.69 µM | [3] 9.44 µM and 10.9 µM | [4] 17.4 µM

O=C(O)CCn1c2c(c3ccccc31)C[C@H](NS(=O)(=O)c1ccc(F)cc1)CC2
inactive: [1] | [2] | [3] | [4] | [5]

O=C1C=CC(=O)N1c1ccccc1
inactive: [6]
active: [1] 1.09 µM | [2] 1.22 µM | [3] 1.37 µM | [4] 12.3 µM | [5] 48.6 µM | [9] 27.3 µM

CCN=c1cc2oc3cc(NCC)c(C)cc3c(-c3ccccc3C(=O)OCC)c-2cc1C
active: [1] 484 nM and 172 nM | [2] 384 nM and 137 nM | [3] 305 nM and 109 nM | [4] 689 nM and 1.23 µM | [8] 154 nM | [5] 683 nM and 386 nM | [9] 108 nM and 96.9 nM
inactive: [6]

CCCOc1sc(C(=O)N2CCC(c3cc(CN)ccc3F)CC2)c(C)c1Br
inactive: [6]
active: [1] 14.1 µM | [2] 17.7 µM | [3] 14.1 µM | [4] 20 µM | [5] 49.9 µM | [9] 44.5 µM

O=C(O)CC(=O)O
inactive: [1] | [2] | [3] | [4] | [5]

Cc1cccc(Br)c1
inactive: [1] | [2] | [3] | [4] | [5]

CC(C)=C1CC[C@@H](C)CC1=O
inactive: [1] | [2] | [3] | [4] | [5]

CCOC(=O)C1=C(C)NC(C)=C(C(=O)OCC)C1c1ccccc1/C=C/C(=O)OC(C)(C)C
inactive: [4] | [6] | [5]
active: [1] 2.66 µM | [2] 3.76 µM | [3] 5.96 µM

C(=C/c1ccccc1)/c1ccccc1
inactive: [1] | [2] | [3] | [4] | [5]

CCN(CC)c1ccc(N)cc1
active: [1] 5.6 µM | [2] 4.45 µM | [3] 4.45 µM | [4] 15.9 µM | [5] 22.3 µM

O=S(=O)(O)CCCN1CCOCC1
inactive: [1] | [2] | [3] | [4] | [5]

Cc1cn[nH]c1
inactive: all assays above

C[Si](C)(C)Cl
inactive: all assays above

COc1ccc2sc(C(=O)Nc3nnn[nH]3)c(OC(C)C)c2c1
active: [1] 30.5 µM | [2] 27.2 µM | [3] 17.2 µM | [4] 24.5 µM

CC1=C(/C=C/C(C)=C/C=C/C(C)=C\C=O)C(C)(C)CCC1
inactive: [5]
active: [1] 14.5 µM | [2] 14.5 µM | [3] 13 µM | [4] 29.3 µM

O=C(O)CCCCCCC(=O)O
inactive: [1] | [2] | [3] | [4] | [5]

CC(O)C#CC(C)O (stereo not given)
active: [1] 9.59 µM | [2] 7.62 µM | [3] 10.8 µM | [4] 48.5 µM
inactive: [5]

C/C=C/C(=O)Oc1c(CCCCCC(C)C)cc([N+](=O)[O-])cc1[N+](=O)[O-]
active: [1] 3.44 µM | [2] 3.44 µM | [3] 2.43 µM | [4] 7.76 µM | [5] 7.7 µM

CC(C)(c1cc(Br)c(O)c(Br)c1)c1cc(Br)c(O)c(Br)c1
inactive: [5]
active: [1] 57.9 µM | [2] 60.9 µM and 64.9 µM | [3] 51.6 µM | [4] 54.8 µM

Clc1ccc(C(Cn2ccnc2)OCc2ccsc2Cl)c(Cl)c1 (stereo not given)
active: [1] 7.5 µM | [2] 11.9 µM | [3] 13.3 µM | [4] 26.8 µM
inactive: [5]

[O]=[Zr]
inactive: [1] | [2] | [3] | [4] | [5]

O=C1OC(OC(=O)c2cccnc2Nc2cccc(C(F)(F)F)c2)c2ccccc21 (stereo not given)
not listed: [1] | [7]
inactive: all other assays above

CNCC[C@H](Oc1cccc2ccccc12)c1cccs1
active: [1] 5.31 µM | [2] 9.44 µM | [3] 9.44 µM | [5] 24.8 µM

O=C(NO)c1ccccc1
active: [2] 44.9 µM | [3] 50.4 µM
inactive: [6] | [5] | [9]

CCOC(=O)[C@@](C)(N)Cc1ccc(O)c(O)c1
inactive: [2] | [3] | [5]

COc1cc(C(=O)NS(=O)(=O)c2ccccc2C)ccc1Cc1cn(C)c2ccc(NC(=O)OC3CCCC3)cc12
inactive: [1] | [4] | [5]

COc1cc(C=C2CCC/C(=C\c3ccc(O)c(OC)c3)C2=O)ccc1O
inactive: [6]
active: [1] 8.41 µM | [2] 11.9 µM | [3] 9.44 µM | [9] 21.1 µM

O=Cc1ccc(F)cc1
active: [2] 19.3 µM | [3] 19.3 µM
not listed: [1] | [7]
inactive: all other assays above

CN1CCN(C2Cc3ccccc3Sc3ccc(Cl)cc32)CC1 (stereo not given)
active: [1] 5.96 µM | [2] 6.68 µM | [3] 9.44 µM
inactive: [7] | [6] | [9]

CCCCCCOc1cc(C)c(O)c(C)c1C
inactive: [5]
active: [1] 19.6 µM | [2] 22 µM | [3] 15.5 µM

CCC(C)c1cc([N+](=O)[O-])cc([N+](=O)[O-])c1OC(=O)OC(C)C (stereo not given)
inactive: [6]
active: [1] 30.6 µM | [2] 48.6 µM | [3] 30.6 µM | [5] 54.5 µM | [9] 27.3 µM

CCN1CCN(c2cc(-c3ccc(F)cc3)c3c(n2)CCCCCC3)CC1
not listed: [1] | [2] | [7]
inactive: all other assays above

C=C[C@](C)(O)CC[C@@H]1[C@@]2(C)CCCC(C)(C)[C@@H]2CC[C@@]1(C)O
active: [1] 24.3 µM | [2] 19.3 µM | [3] 19.3 µM
inactive: [5]

CCN(CC)CCSC(=O)C(c1ccccc1)c1ccccc1
inactive: [2] | [4] | [5]
active: [1] 26.6 µM

CC(C)(C)C1=CC(=O)C=C(C(C)(C)C)C1=O
inactive: [1] | [4] | [5]

C=C1C(C)(C)[C@@]2(Cl)C(Cl)[C@]1(Cl)C(Cl)(Cl)C2(Cl)Cl (stereo not given in full)
inactive: [7] | [6] | [5] | [9]
active: [1] 47.7 µM | [2] 6.73 µM | [3] 23.9 µM

CN1[C@@H]2CC[C@H]1CC(OC(=O)C(CO)c1ccccc1)C2 (stereo not given in full)
inactive: [4] | [5]

Cc1c(C(=O)O)cccc1[N+](=O)[O-]
inactive: [8] | [7] | [6] | [5]
active: [1] 62.1 µM

C=C(C)C(=O)OCCC[Si](Cl)(Cl)Cl
inactive: [2] | [3] | [4] | [5]

COc1cc(C(C)C)c2c(c1)S(=O)(=O)N(COc1cc(=O)n3cccc(OCCN4CCCCC4)c3n1)C2=O
inactive: [6] | [5]
active: [1] 13 µM | [2] 16.4 µM | [3] 13 µM

SCCCCCCCCS
active: [1] 68.6 µM | [3] 54.5 µM
inactive: [4] | [5]

CCO[Si](CCCSSSSCCC[Si](OCC)(OCC)OCC)(OCC)OCC
active: [2] 61.2 µM | [3] 38.6 µM
inactive: [5]

O=C(c1ccccc1)c1cc(Cl)ccc1O
inactive: [1] | [2] | [3] | [5]

CCOC(=O)COc1ccc(C)cc1
inactive: [3] | [4] | [5]

NCCCC(O)(P(=O)(O)O)P(=O)(O)O
inactive: [4] | [5]

CN(C)c1ccc(N=NS(=O)(=O)O)cc1
active: [1] 22.9 µM | [2] 26.1 µM | [3] 22 µM | [5] 14.4 µM | [9] 23.7 µM
inactive: [6]

CCCCOc1ccc(C(=O)CCN2CCCCC2)cc1
active: [1] 0.717 µM | [2] 1.27 µM | [3] 1.01 µM | [5] 10.6 µM

CCC(=O)OCCc1ccccc1
inactive: [5]
active: [1] 18.5 µM | [2] 23.3 µM | [3] 41.4 µM

C[n+]1c2cc(N)ccc2cc2ccc(N)cc21 (tested in a mixture with another compound)
active: [1] 5.96 µM | [2] 1.68 µM | [3] 2.66 µM
inactive: [6]

CCCC(CC)CCCCCCCN (stereo not given)
inactive: [1] | [3] | [4] | [5]

O=C1Nc2ccc(Cl)cc2[C@@](C#CC2CC2)(C(F)(F)F)O1
inactive: [5]
active: [1] 26.6 µM | [2] 26.6 µM | [3] 21.1 µM

CC(=O)Oc1ccc(C2(c3ccc(OC(C)=O)cc3)Oc3ccccc3NC2=O)cc1
inactive: [4] | [5]

Cc1oc(-c2ccccc2)nc1CCOc1ccc(C[C@H](Nc2ccccc2C(=O)c2ccccc2)C(=O)O)cc1
active: [2] 61.1 µM | [3] 54.5 µM | [5] 61.1 µM
inactive: [4] | [6]

CN(C)c1ccc(N=Nc2ccccc2C(=O)O)cc1
inactive: [1] | [2] | [4] | [5]

c1cc(OCC2CO2)cc(OCC2CO2)c1 (stereo not given)
inactive: [6] | [5]
active: [1] 0.856 µM | [2] 0.0763 µM | [3] 1.36 µM

O=C1c2c(O)ccc(O)c2C(=O)c2c(NCCNCCO)ccc(NCCNCCO)c21
inactive: [6]
active: [1] 0.0072 µM | [2] 0.0101 µM | [8] 512 nM | [5] 9.43 µM | [9] 5.07 µM

c1ccc(Sc2ccccc2)cc1
active: [2] 68.6 µM
inactive: [8] | [7] | [6] | [5] | [9]

C[C@]12CC[C@H]3C(=CCc4cc(O)ccc43)[C@@H]1CCC2=O
active: [2] 54.5 µM | [3] 48.6 µM | [6] 5.45 µM | [9] 27.3 µM
